Assay results published in PubChem BioAssay (EPA / NIEHS).
Where a structure was tested more than once in an assay, its records may differ in their call. Calls of active or inactive are those of the source. The calls were made as follows: active = hit-call score of the fitted dose curve at least 0.9, where 1 is the maximum; inactive = score below 0.9.

Assay: ATG_AP_2_CIS: Attagene CIS-FACTORIAL HepG2 Assay for human Activator Protein 2 (AP-2) (AID 2282932)
Conditions: HepG2 AP-2 cis-reporter, Attagene transcription factor profiling; actives raise or lower the signal
Protocol: ATG_CIS is a cell-based, multiplexed-readout assay that uses HepG2, a human liver cell line, with measurements taken at 24 hours after chemical dosing in a 24-well plate.ATG_AP_2_CIS is one of 52 assay component(s) measured or calculated from the ATG_CIS assay. It is designed to make measurements of mRNA induction, a form of inducible reporter, as detected with fluorescence intensity signals by Reverse transcription polymerase chain reaction (RT-PCR) and Capillary electrophoresis technology.Data from the assay component ATG_AP_2_CIS was analyzed into 1 assay endpoint. This assay endpoint, ATG_AP_2_CIS, was analyzed with bidirectional fitting relative to DMSO as the negative control and baseline of activity. Using a type of inducible reporter, measures of mRNA for gain or loss-of-signal activity can be used to understand the reporter gene at the transcription factor-level as they relate to the gene TFAP2A and TFAP2B and TFAP2D. Furthermore, this assay endpoint can be referred to as a primary readout, because this assay has produced multiple assay endpoints where this one serves a reporter gene function. To generalize the intended target to other relatable targets, this assay endpoint is annotated to the dna binding intended target family, where the subfamily is basic helix-turn-helix leucine zipper.
Human liver HepG2 cells are transiently transfected with multiple reporter transcription units (MRTUs) in 6-well plates using FuGene 6 reagent (Roche; 3 ml FuGene/1 mg DNA). The MRTU constructs are regulated by a cis-regulating element (promoter). […] A major difference between the CIS and TRANS system is that in CIS activities of endogenous TFs are measured, whereas the TRANS assay evaluates changes in activities of exogenous, chimeric NR-Gal4 proteins. […] At the end of 24 hour incubation, total RNA was isolated using TriZol reagent (Invitrogen). The isolated RNA is then reverse-transcribed using oligo(dT) primer and Mo-MLV reverse transcriptase (Invitrogen) with DNAse I (Ambion) treatment for 30 min. The one-tenth of the produced cDNA was amplified by PCR using Taq DNA polymerase (Invitrogen) and two reporter sequence-specific primers. The PCR products were fluorescently labeled by primer extension with 6-arboxyfluorescein (6-FAM) 5'-labeled reporter sequence-specific primer (2 min at 95 C, 20 s at 68 C and 10 min at 72 C) and these products were digested with 5U of HpaI (New England Biolabs) for 2h at 37 C. The fragments were purified using Qiaquick PCR columns (Qiagen), analyzed on an ABI 3130xL genetic analyzer (Applied Biosystems) with peak positions identified by using a set of X-rhodamine (ROX)-labeled MapMarker1000 molecular weight standards (BioVentures). The raw capillary electrophoresis data was processed using Attagraph software (Attagene).
In the case of `COc1cc(C(=O)NC2CCN(C)CC2)ccc1Nc1ncc2c(n1)N(C1CCCC1)CC(F)(F)C(=O)N2C`, the AC50 was 0.89 µM (active). In the case of `Cc1cccc2ccccc12`, the outcome was “inactive”. With `CCCCCCCCCCCO` the outcome was “inactive”. In the case of `CN1C(=O)CC[C@H]1c1cccnc1`, the outcome was “inactive”. For `COc1ccc2cc(S(=O)(=O)N[C@H](CC(=O)N[C@H](Cc3ccc(CN4[C@H](C)CCC[C@@H]4C)cc3)C(=O)N(C)C(C)C)c3ccc4c(c3)OCO4)ccc2c1`, the outcome was “inactive”. In the case of `CC[C@H](NC(=O)c1cc(F)ccc1NS(=O)(=O)c1cccc2cccnc12)c1ccccc1`, the outcome was “inactive”. For `Cc1cn([C@H]2C[C@H](N=[N+]=[N-])[C@@H](CO)O2)c(=O)[nH]c1=O`, the outcome was “inactive”. With `CC[C@@H]1C[C@H](N(Cc2cc(C(F)(F)F)cc(C(F)(F)F)c2)C(C)=O)c2cc(C(F)(F)F)ccc2N1C(=O)OC(C)C` the outcome was “inactive”. In the case of `CC(O)CC(C)(C)O` (stereo not given), the outcome was “inactive” and the AC50 was 0.0125 µM (active). With `CCCCCCCCCCCC[N+](C)(C)C` the outcome was “inactive”. For `O=C=NCCCCCCN=C=O`, the outcome was “inactive”. For `NC(=O)c1nc(-c2cccc(-c3cc(F)ccc3OCC(F)(F)C(F)(F)F)c2)n[nH]1`, the outcome was “inactive”. For `O=C1c2ccccc2C(=O)N1CCc1noc(-c2ccc(CN3CCCCCC3)s2)n1`, the outcome was “inactive”. With `Oc1ccc2ccccc2c1` the outcome was “inactive”. In the case of `O=c1ccc2ccccc2o1`, the outcome was “inactive”. With `OCCO` the outcome was “inactive”. For `CCCCOC(=O)CC(CC(=O)OCCCC)(OC(C)=O)C(=O)OCCCC`, the outcome was “inactive”. In the case of `CC/C(=C(/CC)c1ccc(O)cc1)c1ccc(O)cc1`, the outcome was “inactive”. For `CCN(CC)C(=O)c1cc(S(=O)(=O)Cc2ccccc2)c(N2CCC(c3ccccc3)CC2)cc1N(CC)CCN(C)C`, the outcome was “inactive”. For `CC1(C)NC(=O)N(c2ccc([N+](=O)[O-])c(C(F)(F)F)c2)C1=O`, the outcome was “inactive”. In the case of `CN1C(=O)N(c2ccccc2Br)Cc2cnc(Nc3ccc4c(c3)OCC(CO)O4)nc21` (stereo not given), the outcome was “inactive”. In the case of `C[C@]12CC[C@@H]3c4ccc(O)cc4CC[C@H]3[C@@H]1CC[C@H]2O`, the outcome was “inactive”. In the case of `CC(C)(c1cc(Br)c(O)c(Br)c1)c1cc(Br)c(O)c(Br)c1`, the outcome was “inactive” and the AC50 was 55.8 µM (active). In the case of `O=C(O)c1ccccc1-n1cc(C(=O)O)c(=O)c2cc(Nc3c(F)cc(F)cc3Cl)c(Cl)cc21`, the outcome was “inactive”. For `c1ccc2n[nH]nc2c1`, the outcome was “inactive”. With `CC(=O)N1CCN(c2ccc(OC[C@H]3CO[C@](Cn4ccnc4)(c4ccc(Cl)cc4Cl)O3)cc2)CC1` the outcome was “inactive”. In the case of `c1ccc(C[n+]2cccc3ccccc32)cc1`, the outcome was “inactive”. In the case of `CCCCCCCCCC(=O)O`, the outcome was “inactive”. In the case of `Cc1cc2c(cc1C(F)(F)F)N(C(=O)Nc1ccc(Oc3cccnc3C)nc1)CC2`, the outcome was “inactive”. With `COCC(C)OCC(C)OCC(C)O` (stereo not given) the outcome was “inactive”. With `CCCCCCCCCCCCO` the outcome was “inactive”. For `O=C(O)Cc1cc(I)c(Oc2ccc(O)c(I)c2)c(I)c1`, the outcome was “inactive” and the AC50 was 50.9 µM (active). In the case of `CCCCCCCCOc1ccc(C(=O)c2ccccc2)c(O)c1`, the outcome was “inactive”. For `Cc1oc2c(NC(=O)c3c(Cl)cccc3Cl)cccc2c1C(C)(C)O`, the outcome was “inactive”. With `O=c1[nH]sc2ccccc12` the outcome was “inactive”. With `OC12N=C(c3ccccc3)SC1Cc1cc(Cl)ccc12` (stereo not given) the outcome was “inactive”. In the case of `CC(C)(C)c1cc(/C=C2\SC(N)=NC2=O)cc(C(C)(C)C)c1O`, the outcome was “inactive”.
